The values that follow come from ChEMBL document CHEMBL1961873, “Compounds: GSK PKIS; Assays: Nanosyn kinase panel” (2012).

In assay [1] the target is Sphingosine kinase 1 (Homo sapiens) (UniProt Q9NYA1). The conditions noted are these: at 1 µM.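 Further: mean SPHK1 inhibition value reported from the GSK PKIS kinase panel screen.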
For assay [2], the target named is T1, Sphingosine kinase 2 (Homo sapiens) (UniProt Q9NRA0).
T1 sequence (whole entry): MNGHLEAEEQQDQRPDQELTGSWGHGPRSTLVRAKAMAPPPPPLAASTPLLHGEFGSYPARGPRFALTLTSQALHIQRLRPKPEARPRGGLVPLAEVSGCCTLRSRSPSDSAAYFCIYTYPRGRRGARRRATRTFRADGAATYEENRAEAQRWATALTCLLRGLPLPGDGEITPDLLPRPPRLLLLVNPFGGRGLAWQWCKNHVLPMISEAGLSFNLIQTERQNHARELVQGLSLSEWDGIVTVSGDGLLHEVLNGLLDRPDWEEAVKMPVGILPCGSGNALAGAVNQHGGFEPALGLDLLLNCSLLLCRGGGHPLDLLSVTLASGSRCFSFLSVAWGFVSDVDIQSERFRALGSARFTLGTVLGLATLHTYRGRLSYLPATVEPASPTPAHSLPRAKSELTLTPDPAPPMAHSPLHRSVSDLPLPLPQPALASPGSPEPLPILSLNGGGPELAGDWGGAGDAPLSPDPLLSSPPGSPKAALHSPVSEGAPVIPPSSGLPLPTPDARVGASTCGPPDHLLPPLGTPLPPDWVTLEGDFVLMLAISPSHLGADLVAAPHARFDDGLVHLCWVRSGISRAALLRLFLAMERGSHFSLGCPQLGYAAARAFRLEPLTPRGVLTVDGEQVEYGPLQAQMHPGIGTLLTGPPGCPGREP
The following applies: at 0.1 µM.

The target in assay [3] is T1, Sphingosine kinase 2 (Homo sapiens). The conditions noted are these: at 1 µM.
Assay [4] has as its target Casein kinase II subunit alpha (Homo sapiens) (UniProt P68400). The following applies: at 0.1 µM.
Assay [5] has the same target. The following applies: at 1 µM.
Assay [6] addresses T2, Inhibitor of nuclear factor kappa-B kinase subunit alpha (Homo sapiens) (UniProt O15111).
T2 sequence (whole entry): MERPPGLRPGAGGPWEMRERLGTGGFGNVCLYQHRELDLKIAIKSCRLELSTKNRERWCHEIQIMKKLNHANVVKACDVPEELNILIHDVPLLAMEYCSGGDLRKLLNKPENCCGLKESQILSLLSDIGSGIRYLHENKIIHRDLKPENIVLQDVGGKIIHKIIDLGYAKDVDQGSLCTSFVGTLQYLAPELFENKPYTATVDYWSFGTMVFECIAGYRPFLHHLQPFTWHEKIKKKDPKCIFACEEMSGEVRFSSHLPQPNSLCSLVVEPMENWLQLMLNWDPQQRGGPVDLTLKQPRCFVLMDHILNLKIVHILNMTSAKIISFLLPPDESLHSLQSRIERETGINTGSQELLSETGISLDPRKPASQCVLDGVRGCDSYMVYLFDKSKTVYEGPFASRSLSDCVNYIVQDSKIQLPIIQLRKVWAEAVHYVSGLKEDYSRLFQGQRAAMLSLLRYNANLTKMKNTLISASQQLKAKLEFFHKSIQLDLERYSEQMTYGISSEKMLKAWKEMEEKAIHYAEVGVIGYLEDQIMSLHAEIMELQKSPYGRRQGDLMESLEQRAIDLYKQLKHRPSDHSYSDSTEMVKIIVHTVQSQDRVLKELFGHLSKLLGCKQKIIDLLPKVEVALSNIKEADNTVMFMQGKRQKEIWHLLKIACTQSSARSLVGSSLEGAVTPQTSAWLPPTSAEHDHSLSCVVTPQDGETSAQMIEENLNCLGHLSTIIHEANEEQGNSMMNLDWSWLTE
The following applies: at 0.1 µM.

In assay [7] the target is T2, Inhibitor of nuclear factor kappa-B kinase subunit alpha (Homo sapiens). The following applies: at 1 µM.
For assay [8], the target named is T3, Inhibitor of nuclear factor kappa-B kinase subunit beta (Homo sapiens) (UniProt O14920).
T3 sequence (whole entry): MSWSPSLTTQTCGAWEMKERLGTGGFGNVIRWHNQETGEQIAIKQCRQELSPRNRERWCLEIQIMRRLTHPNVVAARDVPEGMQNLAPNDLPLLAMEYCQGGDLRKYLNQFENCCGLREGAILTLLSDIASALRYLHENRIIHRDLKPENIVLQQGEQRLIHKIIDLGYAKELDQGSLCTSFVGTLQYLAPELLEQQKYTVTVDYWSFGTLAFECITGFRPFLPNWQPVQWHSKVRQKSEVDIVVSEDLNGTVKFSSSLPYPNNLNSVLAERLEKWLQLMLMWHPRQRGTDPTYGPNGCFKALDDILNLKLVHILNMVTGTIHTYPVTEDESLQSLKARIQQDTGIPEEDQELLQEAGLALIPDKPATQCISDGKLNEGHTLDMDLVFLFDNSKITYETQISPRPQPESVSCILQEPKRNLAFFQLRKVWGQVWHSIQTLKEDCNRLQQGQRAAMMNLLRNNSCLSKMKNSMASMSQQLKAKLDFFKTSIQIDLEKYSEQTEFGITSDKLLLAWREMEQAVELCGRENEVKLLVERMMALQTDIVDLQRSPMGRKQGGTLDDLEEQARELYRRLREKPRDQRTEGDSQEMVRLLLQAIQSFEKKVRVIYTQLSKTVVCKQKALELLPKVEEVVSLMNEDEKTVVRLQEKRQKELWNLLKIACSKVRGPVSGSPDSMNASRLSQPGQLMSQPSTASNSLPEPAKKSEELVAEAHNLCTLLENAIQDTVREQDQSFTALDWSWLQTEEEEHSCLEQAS
The following applies: at 0.1 µM.

Assay [9] has as its target T3, Inhibitor of nuclear factor kappa-B kinase subunit beta (Homo sapiens). The conditions noted are these: at 1 µM.
Assay [10] deals with T4, Inhibitor of nuclear factor kappa-B kinase subunit epsilon (Homo sapiens) (UniProt Q14164).
T4 sequence (whole entry): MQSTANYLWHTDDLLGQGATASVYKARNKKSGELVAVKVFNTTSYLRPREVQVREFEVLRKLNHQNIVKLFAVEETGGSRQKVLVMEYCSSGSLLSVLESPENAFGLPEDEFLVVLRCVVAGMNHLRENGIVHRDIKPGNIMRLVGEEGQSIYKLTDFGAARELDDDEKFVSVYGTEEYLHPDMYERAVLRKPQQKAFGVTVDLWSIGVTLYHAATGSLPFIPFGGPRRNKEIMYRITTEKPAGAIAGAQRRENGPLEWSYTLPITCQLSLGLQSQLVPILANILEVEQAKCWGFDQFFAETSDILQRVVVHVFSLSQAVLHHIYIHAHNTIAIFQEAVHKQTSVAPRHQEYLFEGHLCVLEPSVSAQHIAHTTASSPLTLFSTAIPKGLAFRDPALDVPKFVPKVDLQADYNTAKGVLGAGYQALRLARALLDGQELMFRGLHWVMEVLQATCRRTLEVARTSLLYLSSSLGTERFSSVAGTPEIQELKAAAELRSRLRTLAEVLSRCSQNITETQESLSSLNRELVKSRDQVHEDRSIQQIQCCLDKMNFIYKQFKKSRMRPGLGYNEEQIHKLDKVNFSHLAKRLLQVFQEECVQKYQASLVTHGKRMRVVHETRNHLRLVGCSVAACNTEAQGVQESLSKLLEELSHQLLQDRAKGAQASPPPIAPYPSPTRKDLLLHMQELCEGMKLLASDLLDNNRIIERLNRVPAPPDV
The following applies: at 0.1 µM.

Assay [11] deals with T4, Inhibitor of nuclear factor kappa-B kinase subunit epsilon (Homo sapiens). The following applies: at 1 µM.
The target of assay [12] is T5, Serine/threonine-protein kinase Nek1 (Homo sapiens) (UniProt Q96PY6).
T5 sequence (whole entry): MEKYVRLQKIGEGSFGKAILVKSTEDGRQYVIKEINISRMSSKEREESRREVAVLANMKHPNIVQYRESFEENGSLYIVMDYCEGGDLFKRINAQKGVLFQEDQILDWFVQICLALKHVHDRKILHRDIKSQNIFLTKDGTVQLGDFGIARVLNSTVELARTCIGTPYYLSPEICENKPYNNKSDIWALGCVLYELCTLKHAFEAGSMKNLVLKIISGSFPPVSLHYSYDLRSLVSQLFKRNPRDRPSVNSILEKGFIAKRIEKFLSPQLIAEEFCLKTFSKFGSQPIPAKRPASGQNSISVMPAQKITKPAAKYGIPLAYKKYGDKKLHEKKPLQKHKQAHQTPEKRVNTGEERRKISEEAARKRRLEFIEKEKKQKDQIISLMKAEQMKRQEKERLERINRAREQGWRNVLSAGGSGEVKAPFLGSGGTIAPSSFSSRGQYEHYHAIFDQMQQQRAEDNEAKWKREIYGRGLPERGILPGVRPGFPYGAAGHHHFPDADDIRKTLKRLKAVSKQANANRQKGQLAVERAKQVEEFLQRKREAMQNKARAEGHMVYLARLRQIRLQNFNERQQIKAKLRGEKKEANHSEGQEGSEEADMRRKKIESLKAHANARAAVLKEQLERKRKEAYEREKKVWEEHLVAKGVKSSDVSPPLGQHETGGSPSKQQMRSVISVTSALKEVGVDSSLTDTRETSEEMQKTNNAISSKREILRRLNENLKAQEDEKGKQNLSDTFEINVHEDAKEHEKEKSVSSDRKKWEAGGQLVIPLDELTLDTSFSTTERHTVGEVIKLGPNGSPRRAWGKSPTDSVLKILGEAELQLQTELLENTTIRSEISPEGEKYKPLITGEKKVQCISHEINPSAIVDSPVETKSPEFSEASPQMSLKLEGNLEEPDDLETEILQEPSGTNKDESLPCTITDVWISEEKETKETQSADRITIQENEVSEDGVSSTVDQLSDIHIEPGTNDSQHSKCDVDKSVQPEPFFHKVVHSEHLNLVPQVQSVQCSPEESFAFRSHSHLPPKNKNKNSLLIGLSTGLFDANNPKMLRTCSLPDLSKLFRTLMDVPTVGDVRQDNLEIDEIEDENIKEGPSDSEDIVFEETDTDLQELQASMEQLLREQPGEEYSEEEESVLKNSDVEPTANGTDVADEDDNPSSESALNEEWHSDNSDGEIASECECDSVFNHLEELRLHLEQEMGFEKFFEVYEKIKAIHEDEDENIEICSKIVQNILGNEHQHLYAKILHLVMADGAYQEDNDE
The following applies: at 0.1 µM.

For assay [13], the target named is T5, Serine/threonine-protein kinase Nek1 (Homo sapiens). The following applies: at 1 µM.
For assay [14], the target named is T6, Serine/threonine-protein kinase Nek2 (Homo sapiens) (UniProt P51955).
T6 sequence (whole entry): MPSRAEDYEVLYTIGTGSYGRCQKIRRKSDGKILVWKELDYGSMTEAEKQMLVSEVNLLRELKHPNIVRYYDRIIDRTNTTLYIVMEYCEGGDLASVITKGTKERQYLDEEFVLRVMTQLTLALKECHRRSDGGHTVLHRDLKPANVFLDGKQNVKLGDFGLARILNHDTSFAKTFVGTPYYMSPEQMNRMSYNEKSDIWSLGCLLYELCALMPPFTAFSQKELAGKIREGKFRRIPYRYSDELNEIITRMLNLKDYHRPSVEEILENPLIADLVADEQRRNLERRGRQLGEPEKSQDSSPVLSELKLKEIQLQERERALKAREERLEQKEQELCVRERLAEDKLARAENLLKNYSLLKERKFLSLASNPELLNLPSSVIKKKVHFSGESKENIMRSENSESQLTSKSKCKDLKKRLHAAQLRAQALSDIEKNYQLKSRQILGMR
The following applies: at 0.1 µM.

Assay [15] concerns the target T6, Serine/threonine-protein kinase Nek2 (Homo sapiens). The conditions noted are these: at 1 µM.
Assay [16] addresses Serine/threonine-protein kinase Nek6 (Homo sapiens) (UniProt Q9HC98). The following applies: at 0.1 µM.
For assay [17] the target is unchanged. The following applies: at 1 µM.
For assay [18], the target named is Serine/threonine-protein kinase Nek7 (Homo sapiens) (UniProt Q8TDX7). The following applies: at 0.1 µM.
The target is the same in assay [19]. The conditions noted are these: at 1 µM.
Assay [20] deals with T7, Serine/threonine-protein kinase Nek9 (Homo sapiens) (UniProt Q8TD19).
T7 sequence (whole entry): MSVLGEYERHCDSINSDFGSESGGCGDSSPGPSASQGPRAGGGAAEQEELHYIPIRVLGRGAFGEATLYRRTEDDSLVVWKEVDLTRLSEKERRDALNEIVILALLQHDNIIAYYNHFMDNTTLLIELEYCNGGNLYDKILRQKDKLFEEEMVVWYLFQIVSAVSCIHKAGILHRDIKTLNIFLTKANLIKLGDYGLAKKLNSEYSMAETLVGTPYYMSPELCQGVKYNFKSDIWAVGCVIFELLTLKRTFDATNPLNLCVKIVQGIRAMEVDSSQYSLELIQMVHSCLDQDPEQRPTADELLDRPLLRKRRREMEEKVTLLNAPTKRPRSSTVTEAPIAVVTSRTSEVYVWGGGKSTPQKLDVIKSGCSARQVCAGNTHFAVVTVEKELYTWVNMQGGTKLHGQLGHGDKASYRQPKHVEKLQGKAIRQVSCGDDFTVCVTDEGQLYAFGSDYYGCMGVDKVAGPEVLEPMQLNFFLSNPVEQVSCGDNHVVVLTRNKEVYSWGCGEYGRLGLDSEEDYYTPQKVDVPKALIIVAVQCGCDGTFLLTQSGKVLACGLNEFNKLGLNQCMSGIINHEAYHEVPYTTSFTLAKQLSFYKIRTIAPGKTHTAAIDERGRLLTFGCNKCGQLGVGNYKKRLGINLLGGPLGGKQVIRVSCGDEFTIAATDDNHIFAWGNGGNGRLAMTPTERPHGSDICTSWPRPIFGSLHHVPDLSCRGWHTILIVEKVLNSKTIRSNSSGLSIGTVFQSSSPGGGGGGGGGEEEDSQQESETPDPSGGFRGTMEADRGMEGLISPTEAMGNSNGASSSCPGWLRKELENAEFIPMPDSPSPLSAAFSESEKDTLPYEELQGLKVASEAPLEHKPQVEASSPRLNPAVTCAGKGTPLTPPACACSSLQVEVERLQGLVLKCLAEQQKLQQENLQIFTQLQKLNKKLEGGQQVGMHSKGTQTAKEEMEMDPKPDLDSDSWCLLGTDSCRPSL
The following applies: at 0.1 µM.

Sequence of Serine/threonine-protein kinase Nek6 (Homo sapiens) (Q9HC98 whole entry): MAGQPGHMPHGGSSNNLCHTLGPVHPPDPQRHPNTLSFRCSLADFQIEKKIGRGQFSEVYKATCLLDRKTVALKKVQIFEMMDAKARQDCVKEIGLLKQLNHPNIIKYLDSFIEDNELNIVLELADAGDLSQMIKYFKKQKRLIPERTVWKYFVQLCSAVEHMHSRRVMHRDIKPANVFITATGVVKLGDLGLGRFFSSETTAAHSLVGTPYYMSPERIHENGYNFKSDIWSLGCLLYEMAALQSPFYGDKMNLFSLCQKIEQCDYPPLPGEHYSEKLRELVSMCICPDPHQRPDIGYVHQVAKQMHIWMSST
Sequence of Serine/threonine-protein kinase Nek7 (Homo sapiens) (Q8TDX7 whole entry, looked up): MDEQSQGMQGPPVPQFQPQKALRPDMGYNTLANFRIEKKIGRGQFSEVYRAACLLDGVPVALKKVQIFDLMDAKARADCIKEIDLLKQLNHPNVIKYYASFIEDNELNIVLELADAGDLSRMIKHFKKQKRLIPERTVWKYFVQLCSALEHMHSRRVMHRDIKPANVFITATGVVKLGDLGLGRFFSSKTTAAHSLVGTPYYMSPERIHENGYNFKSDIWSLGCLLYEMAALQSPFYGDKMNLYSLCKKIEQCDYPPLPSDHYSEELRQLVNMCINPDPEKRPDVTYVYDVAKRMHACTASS
Sequence of Casein kinase II subunit alpha (Homo sapiens) (P68400 whole entry, looked up): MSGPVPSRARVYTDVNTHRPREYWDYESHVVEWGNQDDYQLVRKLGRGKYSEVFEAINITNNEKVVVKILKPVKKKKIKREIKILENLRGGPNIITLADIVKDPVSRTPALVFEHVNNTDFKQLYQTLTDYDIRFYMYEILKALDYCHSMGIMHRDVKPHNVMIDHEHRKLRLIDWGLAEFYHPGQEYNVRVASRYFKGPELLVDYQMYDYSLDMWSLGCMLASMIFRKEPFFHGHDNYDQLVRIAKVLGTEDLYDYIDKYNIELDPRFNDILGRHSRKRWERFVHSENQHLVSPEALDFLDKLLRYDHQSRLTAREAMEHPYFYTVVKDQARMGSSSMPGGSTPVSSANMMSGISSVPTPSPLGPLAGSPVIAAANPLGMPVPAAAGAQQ
Sequence of Sphingosine kinase 1 (Homo sapiens) (Q9NYA1 whole entry): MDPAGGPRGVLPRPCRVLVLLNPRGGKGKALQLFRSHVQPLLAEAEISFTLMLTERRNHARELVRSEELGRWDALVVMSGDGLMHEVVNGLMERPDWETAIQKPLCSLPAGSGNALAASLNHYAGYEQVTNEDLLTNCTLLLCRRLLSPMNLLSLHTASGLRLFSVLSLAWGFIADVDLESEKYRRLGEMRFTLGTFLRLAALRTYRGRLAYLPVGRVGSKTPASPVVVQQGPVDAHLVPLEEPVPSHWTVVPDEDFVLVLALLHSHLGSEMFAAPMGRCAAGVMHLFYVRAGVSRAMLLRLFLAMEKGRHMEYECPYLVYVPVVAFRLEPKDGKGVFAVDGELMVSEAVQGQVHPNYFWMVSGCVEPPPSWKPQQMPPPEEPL

The term inhibition denotes the relative decrease from the control value, in per cent. For the compound `NS(=O)(=O)c1ccc(Nc2cc(-c3ccc(O)c(F)c3)n[nH]2)cc1`, the inhibition in assay [1] is -3.17%; in [2] it was 0%; in [3] it was 0.11%; in assay [4] it was 5.31%; in assay [5] it was 29.6%; in assay [6] it was -1.61%. Further, the inhibition in [7] is 3.48%; in assay [8], -0.76%; in assay [9], 0.06%; in assay [10] it was -4.53%; in assay [11], -0.51%; in [12], -0.93%. The inhibition in [13] was -1.21%; in assay [14] it was -3.94%; in assay [15] it was -3.05%; in [16], -4.94%; in assay [17] it was -2.21%; in assay [18], -0.59%. The figures for the inhibition in assay [19] and in [20] were -3.23% and 5.12%, respectively.
